# Only some compounds are listed: those with a hit (about 3.6% of all), similar ones and a draw of the others.
# Epigenetic reg = derepresses silenced GFP reporter in murine cells; murine LDR cells, GFP reporter derepression, 30 h; Potency, µM (titrated, usually from 53.9 µM), for the others: at the highest dose GFP activation, most hits filed as activators; 0.2% of 280,000 active; also: % of control where 0% means no effect; nearly all actives have a fitted effect of over 60% in size
#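 Murine LDR cells carrying a silenced, genomically integrated CMV-driven GFP reporter were exposed to compound for 30 hours at 37 C. After PBS washes, GFP-positive cells (20–120 um objects) were counted by laser-scanning microplate cytometry.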
# KDM4E inh = JMJD2E (human) inhibition. B2RXH2. JMJD2E catalytic domain, FDH-coupled NADH fluorescence (FDH is formaldehyde dehydrogenase). Potency, µM (series often up to 57.1 µM), for inactives: top-dose activity change, negative = inhibition, most hits filed as inhibitors. 1.6% of 230,000 active. AID 2147; active = well fitted inhibition curve with a large enough effect, not every such curve was filed as active; inconclusive = small, poorly fitted or top-dose-only effect, or another doubt; inactive = no such curve, though single readings can be large or run the other way;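 also: 0% = wells with enzyme and -100% = buffer wells without enzyme; nearly all actives have a fitted effect of over 50% in size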
# NPSR antag = neuropeptide S receptor (human) antagonism, cAMP. Q6W5P4. CHO-NPSR cells, cAMP TR-FRET, antagonist mode. Potency, µM (series often up to 38.3 µM), for the others: top-dose activity change, negative = inhibition, actives largely listed as inhibitors. 1% of 220,000 active. AID 1461; also: % is scaled to controls: 0 for no effect and ±100 for the full control effect; nearly all actives have a fitted effect of over 50% in size
# Target sequence (Q6W5P4 whole entry, looked up): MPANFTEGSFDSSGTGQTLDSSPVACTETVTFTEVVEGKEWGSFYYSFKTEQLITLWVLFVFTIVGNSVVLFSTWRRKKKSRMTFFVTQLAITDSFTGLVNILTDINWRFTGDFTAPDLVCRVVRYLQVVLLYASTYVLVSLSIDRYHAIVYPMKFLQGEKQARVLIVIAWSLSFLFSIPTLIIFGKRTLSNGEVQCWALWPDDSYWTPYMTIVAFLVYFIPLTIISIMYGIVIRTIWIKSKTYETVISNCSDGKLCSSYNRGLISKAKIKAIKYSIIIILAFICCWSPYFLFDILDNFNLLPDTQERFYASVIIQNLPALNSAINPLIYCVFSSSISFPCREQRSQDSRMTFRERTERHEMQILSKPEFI
# Sfp inh = Sfp phosphopantetheinyl transferase inhibition. Potency, µM, for the others: largest response in the series, negative = inhibition, usual class: inhibitors. Biochemical Sfp PPTase activity, qHTS. 3.5% of 310,000 active;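 also: the enzyme is Sfp with the accession as filed and its product quenches rhodamine fluorescence; 0% = enzyme reaction without inhibitor and -100% = no enzyme wells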
#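 Compounds were incubated with enzyme (final 15 nM) for 15 min at room temperature before substrate addition started the reaction. Fluorescence at 525 nm excitation, 598 nm emission was recorded immediately and after 30 minutes.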
# KAT2A inh = GCN5L2 (KAT2A) acetyltransferase inhibition | Q92830 | GCN5L2 HAT assay, ThioGlo1 CoA-SH fluorescence | Potency, µM (highest dose often 58.9 µM), without a hit: top-dose activity change, negative = inhibition, usual class: inhibitors | 0.21% of 390,000 active | AID 504327; also: % is scaled to controls: 0 for no effect and ±100 for the full control effect
#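 Fluorescence readout, Ex340nm/Em540nm: ThioGlo1 (50uM final) reacts with free CoA thiol released as 20nM GCN5L2 acetylates H3(1-25) peptide (75uM) using acetyl-CoA (70uM). Compound and enzyme sat 15 min beforehand; 20 min room-temperature reaction.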
# IMPase Li cell = cell-permeable IMPase inhibitors with lithium potentiation | Potency, µM (titrated, usually from 59.4 µM), without a hit: at the top dose activity, negative = IMPase inhibition, actives largely listed as inhibitors | CHO-M1 cells, IP1 TR-FRET (IP-One), carbachol + lithium | 0.35% of 210,000 active | AID 1457;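 also: IP1 builds up when IMPase is blocked and the TR-FRET signal falls; plate controls were basal vehicle for no effect and high inhibitor control for full effect; nearly all actives have a fitted effect of over 50% in size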
#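 CHO cells stably expressing M1 receptor (2000/well) were cultured 16–30 h, then exposed to compounds with a small lithium addition for 30 min at 37C. IP1 was measured by TR-FRET competition; AC50 from Hill fits.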
# * = called active by the depositor; ? = inconclusive; . = no result shown; [ ] = dose if it differs, or a comment. Unless noted, calls follow the shape of the dose curve; as a rule, active = well fitted curve in the direction sought with a large enough effect; inconclusive = small, poorly fitted or top-dose-only effect, or another doubt; inactive = no such curve, though single readings can be large; an effect the other way counts as inactive or inconclusive. Potency is read from the fitted curve at half-maximal effect.
SMILES,Epigenetic reg,KDM4E inh,NPSR antag,Sfp inh,KAT2A inh,IMPase Li cell
O=C(O)C(Cl)Br (stereo unspecified),.,.,.,.,.,12%
COc1ccc(CCNCc2ccc(Br)cc2)cc1OC,.,.,.,-21%,2%,.
COc1cccc(N2C(=O)CC(=O)NC2=O)c1,0%,4%,-2%[46.1 µM],-22%,-4%,-10%[38.3 µM]
COC(=O)C1=CO[C@@H](C)[C@@H]2CN3CC[C@]4(C(=O)Nc5c4ccc(OC)c5OC)[C@H]3C[C@H]12,0%,-4%,.,2%,.,-1%
Cc1cc(/C=C2/C(=O)NC(=O)N(C)C2=O)c(C)n1-c1ccccc1,-1%,-5%,2%,0%,-3%,7%
CNS(=O)(=O)c1ccc(-c2ccc(C=C3C(=O)NC(=O)NC3=O)o2)cc1,.,.,.,35µM*,-5%,.
CCC(=O)O[C@H]1CC[C@H]2[C@@H]3CCC4=CC(=O)CC[C@]4(C)[C@H]3CC[C@]12C,1%[16.9 µM],-1%[25.5 µM],.,?,6%[21.4 µM],15%
O=c1ccc2cc(O[C@H]3OC(CO)C(O)C(O)C3O)c(O)cc2o1 (stereo partly specified),0%,?,.,-3%,?,13µM*
O=c1[nH]c(=O)n(-c2ccccc2F)c(O)c1/C=C1\C=Nc2ccccc21,.,.,.,35µM*,24%,.
O=C(c1ccco1)c1cn(Cc2ccccc2Cl)c2ccccc12,0%,?,10µM*,?,-2%,43%[38.3 µM]
CCc1ccccc1N1C(=O)CC(=O)NC1=O,0%,-22%,6%,-17%,-7%,-2%
COC(=O)NC(=C(Cl)Cl)P(=O)(c1ccccc1)c1ccccc1,0%,6%,20%,-2%,-12%,.
COC(=O)NC(=S)Nc1ccccc1NC(=S)NC(=O)OC,2%,-7%,.,32µM*,-2%,-5%
O=c1c2ccccc2nc(CSc2ncnc3nc[nH]c23)n1-c1ccccc1,?,-3%,28%[46.1 µM],50µM*,-29%,?
COC(=O)N(c1ccccc1)P1(=S)OCCO1,-2%,-3%,?,5.6µM*,-20%,0%[38.3 µM]
CN1/C(=C\C=C2C(=O)NC(=S)NC2=O)C(C)(C)c2ccccc21,18µM*,-5%,-36%,-11%,-15%,3%
NC(CCl)=N[C@H]1CN2CCC1CC2,.,.,.,.,.,-8%
CCCCN1C(=O)/C(=C/C=C/c2ccco2)C(=O)NC1=S,1%,-26%,-21%[46.1 µM],28µM*,-21%,1%
CCOC(=O)c1c(C)n(COCCO)c2ccc(O)cc12,2%,-22%,9%[7.67 µM],0%,-3%,0%[38.3 µM]
COc1ccccc1-c1n[nH]c(=S)n1Cc1ccco1,-5%,-13%,-13%,20µM*,-6%,2%
C[C@@]12CC[C@H]3[C@H](CCC4=CC(=O)CC[C@H]43)[C@H]1CC[C@H]2OC1(O)C(=O)c2ccccc2C1=O,.,.,.,.,.,17%
CC(C)(C)OC(=O)C(Br)CCBr (stereo unspecified),.,.,.,-10%,?,.
CCCCn1c(NC(=O)c2ccc(Br)o2)c(C(=O)OCC)c2nc3ccccc3nc21,-1%,?,3%,-30%,-12%,-1%
COc1cc2c(cc1OC)[C@]13CC[N@+]4(C)CC5=CCO[C@H]6CC(=O)N2[C@@H]1C6[C@@H]5C[C@]34O (stereo partly specified),.,.,.,.,.,2%
O=C(O[C@@H]1Cc2c(O)cc(O)cc2O[C@@H]1c1cc(O)c(O)c(O)c1)c1cc(O)c(O)c(O)c1,-1%,8.9µM*,17%,11µM*,-7%,.
SMILES,Epigenetic reg,KDM4E inh,NPSR antag,Sfp inh,KAT2A inh,IMPase Li cell
CCOC(=O)C(SP(=S)(OC)OC)c1ccccc1 (stereo unspecified),.,.,.,?,-20%,.
C/C=C1/C2C=C(C)CC1(N)c1ccc(=O)[nH]c1C2 (stereo unspecified),4%,.,.,7%,5%,11%
CCCCn1c(NS(=O)(=O)c2ccccc2)c(C(=O)OCC)c2nc3ccccc3nc21,-2%,?,7%,9%,25µM*,?
CN1C(=O)NC(=O)/C(=C\c2ccc([N+](=O)[O-])o2)C1=O,-1%,?,-11%,40µM*,-2%,19%
COCCNC(=O)c1c(NC(=O)c2ccco2)n(Cc2ccccc2)c2nc3ccccc3nc12,0%,?,?,22µM*,3%,21%[38.3 µM]
CCN1C(=O)NC(=O)/C(=C\c2cn(CC(=O)O)c3ccccc23)C1=O,.,.,.,2%,-17%,.
CCn1c(N)c(C(=O)NC)sc1=S,0%,?,-10%[46.1 µM],2.2µM*,-23%,14%[38.3 µM]
Cc1cccc(N2C(=O)NC(=O)/C(=C\c3cc(C)n(-c4sc5c(c4C#N)CCCC5)c3C)C2=O)c1C,15%,7%,5%,35µM*,-8%,6%
O=C(O)CCn1cc(C=C2C(=O)NC(=O)NC2=O)c(-c2ccc(Br)cc2)n1,-2%,?,10%,?,-13%,-12%
N#CCBr,.,.,.,.,.,10%
CN(C)[C@@H]1C(=O)C(C(N)=O)=C(O)[C@@]2(O)C(=O)C3=C(O)c4c(O)cccc4[C@@](C)(O)C3[C@H](O)C12 (stereo partly specified),.,.,.,.,-28%,.
c1ccc2c(CCNCc3ccc4c(c3)OCO4)c[nH]c2c1,-2%,-2%,6%[46.1 µM],35µM*,-3%,-4%
CN1C(=O)[C@]23CC4=CC=C[C@H](O)[C@H]4N2C(=O)[C@@]1(CO)SS3,.,.,.,2.5µM*,-12%,.
CNNC,-1%,?,.,11µM*,-23%,-1%
C=C(C)[C@@]12OC3(c4ccccc4)O[C@@H]1[C@@H]1[C@@H]4O[C@]4(CO)[C@@H](O)[C@]4(O)C(=O)C(C)=C[C@H]4[C@@]1(O3)[C@H](C)[C@H]2OC(=O)/C=C/C=C/c1ccccc1,.,.,.,0%,21%,.
N[C@@H](Cc1c[nH]c2cc([N+](=O)[O-])ccc12)C(=O)O,.,.,.,.,.,-3%
